Measured values: PubChem BioAssay

experiment: probe aEGFR binding to arrayed compounds – biochemical, biotinylated probe, 635/667 nm fluorescence, primary screen (AID 1097); settings: small-molecule microarray, higher = more signal;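 also: probe is a biotinylated anti-EGFR antibody binding compounds printed on slides; score combines fluorescence near 667 nm and signal to noise of each spot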

Row | SMILES | composite z-score
1 | COCC(=C=CC[C@H](O)c1ccc(OCCO)cc1)CCO | 0.0882
2 | CCOC(=O)C[C@H]1[C@H](OC(=O)Cc2ccc3c(c2)OCO3)[C@@H](NC(=O)c2ccc3ccccc3n2)c2cc(OCCCO)ccc2N1C(=O)c1ccccc1 | -0.0039
3 | COc1ccc([Si](C)(C)[C@@H]2[C@@H](CC(=O)N3CCC[C@H]3CO)O[C@]3(C(=O)N(Cc4cccc(N5C(=O)COc6ccccc65)c4)c4ccccc43)[C@H]2C)cc1 | -0.165
4 | COc1ccc(CCNC(=O)[C@@H]2c3ccccc3C(=O)N(C3CCCCC3)[C@H]2c2ccc(CO)cc2)cc1 | -0.0972
5 | NCCCCCNC(=O)[C@@H]1C[C@@H]2C(=O)N[C@@H](CCCCN)C(=O)N2[C@@H]1c1ccc(O)cc1 | 0.345
6 | NC(=O)[C@H]1[C@@H]2C(=O)O[C@@H](c3ccccc3)[C@@H](c3ccccc3)N2[C@@H](c2ccc(OCCO)cc2)[C@]12C(=O)Nc1ccc(C#CCCO)cc12 | 0.0932
7 | CCCCC(O)C1C=CC2C(=O)N(C)C(=O)C2N1N(c1ccccc1)c1ccccc1 (configuration not stated) | 0.111
8 | CCCC[C@@H](O)C1=C(COC)C[C@H]2C(=O)N(C)C(=O)[C@H]2[C@H]1CO | -0.156
9 | C=C(COC)/C(=C/C[C@H](OC(=O)c1ccncc1)c1ccccc1OCCO)c1cc(C(=O)OC)ccc1OC | 0.146
10 | COC(=O)C1(CC(C)C)C=C2C(=C(c3ccccc3)C(=O)C2C)CN1 (configuration not stated) | 0.917
11 | CCOc1cc(C(O)C2C=CC3C(=O)NC(=O)C3N2Nc2ccc(Cl)cc2Cl)ccc1O (configuration not stated) | -0.16
12 | Cc1ccc(S[C@]2(C(=O)NC(C)C)CC(=O)N(Cc3cc(C(F)(F)F)cc(C(F)(F)F)c3)[C@@H]2c2ccc(CO)cc2)cc1 | -0.302
